# Assay results reported in PubChem BioAssay (NCATS).
# Records with an inconclusive call do not appear. This is one part of the list. Active and inactive are the calls of the source. Unless noted, the call rests on the fitted dose curve; in most records, active means well fitted curve in the direction sought with a large enough effect; inconclusive means small, poorly fitted or top-dose-only effect, or another doubt; inactive means no such curve, though single readings can be large; an effect the other way counts as inactive or inconclusive.
# What was measured:
# [1] = molecular target: Bifunctional 3'-5' exonuclease/ATP-dependent helicase WRN (Homo sapiens) (UniProt Q14191); assay: qHTS for Inhibitors of WRN Helicase: Confirmatory Assay for Cherry-picked Compounds. (AID 720497); further: nearly all actives have a fitted effect of over 65% in size
# In short: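 Compound and 20 nM WRN incubated 15 min, RT. Forked duplex (100 nM) plus ATP (2 mM) added. Fluorescence monitored kinetically and normalized to controls.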
# [2] = qHTS for Inhibitors of WRN Helicase: Thiazole Orange DNA Binding Counterscreen (AID 720499);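 further: drop in dye fluorescence marks compound binding to DNA; on the % scale 0 is the no-effect control and ±100 the full control effect; nearly all actives have a fitted effect of over 60% in size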
# In short: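 Thiazole orange displacement from unlabeled DNA (50 nM DNA, 100 nM dye) was monitored by fluorescence, ex 480/em 530 nm, following 15 min room-temperature incubation with pintool-dispensed compounds.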
# [3] = molecular target: RecQ-like DNA helicase BLM (Homo sapiens) (UniProt P54132); assay: qHTS for Inhibitors of WRN Helicase: BLM Helicase Counterscreen for WRN Inhibitors (AID 720503);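 further: plate controls were DMSO vehicle for no effect and enzyme-free control wells for full effect; nearly all actives have a fitted effect of over 60% in size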
# In short: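 Reactions were started with 100 nM DNA substrate and 2 mM ATP (final) after compound and 1 nM BLM stood 15 min at room temperature in Tris-HCl pH 8.0 buffer with NaCl, MgCl2, DTT and Tween-20. Two red-fluorescence reads 15 min apart were normalized against DMSO and no-enzyme wells.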
# [4] = molecular target: Flap endonuclease 1 (Homo sapiens) (UniProt P39748); assay: qHTS Assay for the Inhibitors of FEN1: Confirmatory Assay for Cherry-picked Compounds (AID 720498); conditions: FEN1 flap cleavage, TAMRA/BHQ2 fluorogenic DNA substrate; further: potency means the concentration at half of the fitted maximal effect; nearly all actives have a fitted effect of over 60% in size
# In short: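 FEN1 at 10 nM was preincubated with compound for 15 min at room temperature, then 50 nM (final) double-flap DNA substrate was added. TAMRA fluorescence released from the BHQ-2-quenched flap was read at 0 and 15 min (ex 525/em 598 nm).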
# [5] = molecular target: DNA polymerase eta (Homo sapiens) (UniProt Q9Y253); assay: qHTS for Inhibitors of Polymerase Eta: Confirmatory Assay for Cherry-picked Compounds (AID 720502); conditions: Pol eta primer extension, TAMRA/BHQ fluorescence, 10 min; further: potency means the concentration at half of the fitted maximal effect
# In short: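 The reaction starts with 50 nM final labeled DNA substrate added to Pol eta (10 nM) that had sat with compound for 15 min. TAMRA emission at 598 nm is read at 0 and 10 min.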
# [6] = qHTS assay for cell viability of the p53RE-bla HCT-116 cell line (AID 743292); further: potency means the concentration at half of the fitted maximal effect; nearly all actives have a fitted effect of over 55% in size
# In short: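 CellSensor p53RE-bla HCT-116 cells, 4,000/well, preincubated 5 h at 37 C, then exposed to compounds in DMSO for 16 h at 37 C. Viability read as CellTiter-Glo luminescence (intracellular ATP) after 30 min at room temperature.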
# [7] = qHTS assay for small molecule activators of the human pregnane X receptor (PXR) signaling pathway (AID 720659; call rule not given here; further: 0% is about no effect)
# [8] = qHTS profiling of the MIPE4 collection as inhibitors of Plasmodium falciparum (3D7) proliferation (AID 743344; call rule not given here;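 further: scaled between DMSO vehicle wells and 0.29 µM artemisinin as full inhibition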); conditions: P. falciparum 3D7 in erythrocytes, SYBR Green DNA fluorescence, 72 h; at 5.51 µM (top of the series) unless noted
# In short: (§1)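 Erythrocytes infected with P. falciparum (0.3% parasitemia, 2.5% hematocrit) incubated with compounds 72 h at 37 C, 5% CO2. Lysis with saponin/Triton buffer containing SYBR Green I, overnight at room temperature in the dark; DNA fluorescence (485/535 nm) normalised to 0.29 uM artemisinin and DMSO.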
# [9] = qHTS profiling of the MIPE4 collection as inhibitors of Plasmodium falciparum (DD2) proliferation (AID 743345; call rule not given here); conditions: P. falciparum Dd2 in erythrocytes, SYBR Green DNA, 72 h; at 5.51 µM (top of the series) unless noted
# In short: as §1
# [10] = qHTS profiling of the MIPE4 collection as inhibitors of Plasmodium falciparum (DD2) proliferation (Rep 2) (AID 743346; call rule not given here); conditions: P. falciparum Dd2 in erythrocytes, SYBR Green DNA, 72 h; at 5.51 µM (top of the series) unless noted
# In short: as §1
# [11] = qHTS profiling of the MIPE4 collection as inhibitors of Plasmodium falciparum (HB3) proliferation (AID 743347; call rule not given here;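 further: plate controls were DMSO vehicle wells for no effect and artemisinin wells for full effect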); conditions: P. falciparum HB3 in erythrocytes, SYBR Green DNA, 72 h; at 5.51 µM (top of the series) unless noted
# In short: as §1
# [12] = molecular target: Guanine nucleotide-binding protein G(i) subunit alpha-1 (Homo sapiens) (UniProt P63096); assay: qHTS Assay for Inhibitors of RGS12 GoLoco Motif Activity (Green Fluorophore) (AID 879);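 further: 0% = labeled peptide with Gαi1 and full inhibition = labeled peptide alone without protein; negative values mean loss of peptide binding seen as reduced polarization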
# In short: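 Fluorescence polarization assay: 50 nM Gαi1 with 10 nM FITC-labeled RGS12 GoLoco peptide in 10 mM Tris pH 7.5, 150 mM NaCl, 0.1 mM GDP, 0.05% NP40, 10 min at room temperature with compound.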
# [13] = molecular target: Cytochrome P450 2D6 (Homo sapiens) (UniProt P10635); assay: qHTS Assay for Inhibitors and Substrates of Cytochrome P450 2D6 (AID 891);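 further: luciferin methyl ether substrate demethylated by CYP2D6 with NADPH regeneration; on the % scale 0 is the no-effect control and ±100 the full control effect; nearly all actives have a fitted effect of over 60% in size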
# In short: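 Human CYP2D6 (5 nM) with 30 uM Luciferin-ME EGE (at Km) in 100 mM KPO4, compound preincubated 10 min, then NADPH regeneration system for 60 min at room temperature. Luciferin read by luminescence; normalized to 1.43 uM quinidine.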
# [14] = molecular target: Cytochrome P450 3A4 (Homo sapiens) (UniProt P08684); assay: qHTS Assay for Activators of Cytochrome P450 3A4 (AID 885); further: nearly all actives have a fitted effect of over 65% in size
# In short: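 Signal was normalized against complete inhibition by 57 uM ketoconazole. The reaction used 20nM CYP3A4 with 25uM Luciferin-PPXE, 10-min compound preincubation and a 60-min NADPH-supported step at RT.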
# Chain of RecQ-like DNA helicase BLM (Homo sapiens) (P54132 whole entry, looked up): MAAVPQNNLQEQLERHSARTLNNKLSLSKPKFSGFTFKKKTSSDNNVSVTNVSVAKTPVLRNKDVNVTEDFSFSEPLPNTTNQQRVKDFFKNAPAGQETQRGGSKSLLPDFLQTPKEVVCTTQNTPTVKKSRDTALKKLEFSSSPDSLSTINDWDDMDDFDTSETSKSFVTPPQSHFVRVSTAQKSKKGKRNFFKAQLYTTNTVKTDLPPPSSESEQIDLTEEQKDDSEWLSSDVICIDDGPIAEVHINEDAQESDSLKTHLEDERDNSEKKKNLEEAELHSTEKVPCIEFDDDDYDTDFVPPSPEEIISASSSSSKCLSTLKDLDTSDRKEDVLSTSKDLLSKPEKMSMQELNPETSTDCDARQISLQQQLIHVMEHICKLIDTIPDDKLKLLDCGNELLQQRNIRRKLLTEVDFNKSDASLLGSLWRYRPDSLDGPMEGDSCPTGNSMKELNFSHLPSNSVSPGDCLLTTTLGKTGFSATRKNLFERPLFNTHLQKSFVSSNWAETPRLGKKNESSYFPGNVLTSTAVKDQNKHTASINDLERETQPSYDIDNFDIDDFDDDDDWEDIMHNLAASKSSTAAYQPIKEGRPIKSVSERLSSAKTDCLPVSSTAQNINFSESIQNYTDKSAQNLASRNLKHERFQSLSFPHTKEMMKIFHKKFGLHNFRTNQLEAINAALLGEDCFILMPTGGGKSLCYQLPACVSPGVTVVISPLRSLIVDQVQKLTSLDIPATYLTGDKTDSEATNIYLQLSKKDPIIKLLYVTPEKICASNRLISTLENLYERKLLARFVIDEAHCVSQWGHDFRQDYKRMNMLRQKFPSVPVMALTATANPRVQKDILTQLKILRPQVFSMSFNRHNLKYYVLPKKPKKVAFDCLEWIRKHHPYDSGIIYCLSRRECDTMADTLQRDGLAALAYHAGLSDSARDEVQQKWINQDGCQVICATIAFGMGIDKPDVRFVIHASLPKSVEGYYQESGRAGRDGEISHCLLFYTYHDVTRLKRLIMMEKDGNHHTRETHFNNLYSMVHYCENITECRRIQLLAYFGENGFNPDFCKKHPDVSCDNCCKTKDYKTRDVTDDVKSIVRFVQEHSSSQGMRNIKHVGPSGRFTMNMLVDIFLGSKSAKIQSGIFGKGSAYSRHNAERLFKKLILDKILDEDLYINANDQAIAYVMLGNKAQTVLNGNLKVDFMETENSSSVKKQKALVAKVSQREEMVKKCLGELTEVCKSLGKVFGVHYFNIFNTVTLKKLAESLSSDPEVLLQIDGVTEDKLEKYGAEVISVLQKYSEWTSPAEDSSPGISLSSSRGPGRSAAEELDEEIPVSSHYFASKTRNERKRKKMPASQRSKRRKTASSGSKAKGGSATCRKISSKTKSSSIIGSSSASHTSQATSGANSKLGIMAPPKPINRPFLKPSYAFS
# Chain of Bifunctional 3'-5' exonuclease/ATP-dependent helicase WRN (Homo sapiens) (Q14191 whole entry, looked up): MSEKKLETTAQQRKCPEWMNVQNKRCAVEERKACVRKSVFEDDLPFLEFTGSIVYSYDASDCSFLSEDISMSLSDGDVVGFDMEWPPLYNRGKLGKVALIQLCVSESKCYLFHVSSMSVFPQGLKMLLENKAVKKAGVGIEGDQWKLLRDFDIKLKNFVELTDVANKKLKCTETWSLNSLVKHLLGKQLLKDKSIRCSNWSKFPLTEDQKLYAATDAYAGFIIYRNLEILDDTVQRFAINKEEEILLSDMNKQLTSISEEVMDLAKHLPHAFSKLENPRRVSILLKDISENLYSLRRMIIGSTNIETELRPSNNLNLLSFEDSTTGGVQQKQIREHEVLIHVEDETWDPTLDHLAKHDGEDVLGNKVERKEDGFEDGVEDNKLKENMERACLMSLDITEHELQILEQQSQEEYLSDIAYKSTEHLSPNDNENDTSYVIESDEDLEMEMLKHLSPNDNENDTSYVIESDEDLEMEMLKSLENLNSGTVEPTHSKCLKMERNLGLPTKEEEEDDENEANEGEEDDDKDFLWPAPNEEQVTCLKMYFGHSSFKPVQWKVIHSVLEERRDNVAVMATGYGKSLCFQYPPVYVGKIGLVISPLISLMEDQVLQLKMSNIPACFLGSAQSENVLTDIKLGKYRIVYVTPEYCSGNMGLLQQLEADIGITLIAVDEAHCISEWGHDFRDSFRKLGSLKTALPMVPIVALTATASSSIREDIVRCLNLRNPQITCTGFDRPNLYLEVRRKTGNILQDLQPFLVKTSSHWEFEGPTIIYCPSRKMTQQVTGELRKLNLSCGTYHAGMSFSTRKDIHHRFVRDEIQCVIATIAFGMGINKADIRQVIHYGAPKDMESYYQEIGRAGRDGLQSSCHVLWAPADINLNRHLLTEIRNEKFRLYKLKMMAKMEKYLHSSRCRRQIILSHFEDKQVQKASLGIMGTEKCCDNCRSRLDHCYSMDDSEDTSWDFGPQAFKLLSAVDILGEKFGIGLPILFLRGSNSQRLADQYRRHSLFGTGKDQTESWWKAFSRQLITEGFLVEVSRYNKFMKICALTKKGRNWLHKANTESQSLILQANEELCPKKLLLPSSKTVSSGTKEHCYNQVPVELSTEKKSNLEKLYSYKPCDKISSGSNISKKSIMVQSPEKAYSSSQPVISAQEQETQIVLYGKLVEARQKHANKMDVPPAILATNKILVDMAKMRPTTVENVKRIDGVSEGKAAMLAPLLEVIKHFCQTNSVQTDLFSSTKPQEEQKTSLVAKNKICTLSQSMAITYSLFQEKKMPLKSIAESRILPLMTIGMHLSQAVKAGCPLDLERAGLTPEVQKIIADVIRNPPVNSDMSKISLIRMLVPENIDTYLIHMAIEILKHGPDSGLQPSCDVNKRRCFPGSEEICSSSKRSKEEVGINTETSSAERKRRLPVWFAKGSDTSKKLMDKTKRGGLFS
# Chain of DNA polymerase eta (Homo sapiens) (Q9Y253 whole entry, looked up): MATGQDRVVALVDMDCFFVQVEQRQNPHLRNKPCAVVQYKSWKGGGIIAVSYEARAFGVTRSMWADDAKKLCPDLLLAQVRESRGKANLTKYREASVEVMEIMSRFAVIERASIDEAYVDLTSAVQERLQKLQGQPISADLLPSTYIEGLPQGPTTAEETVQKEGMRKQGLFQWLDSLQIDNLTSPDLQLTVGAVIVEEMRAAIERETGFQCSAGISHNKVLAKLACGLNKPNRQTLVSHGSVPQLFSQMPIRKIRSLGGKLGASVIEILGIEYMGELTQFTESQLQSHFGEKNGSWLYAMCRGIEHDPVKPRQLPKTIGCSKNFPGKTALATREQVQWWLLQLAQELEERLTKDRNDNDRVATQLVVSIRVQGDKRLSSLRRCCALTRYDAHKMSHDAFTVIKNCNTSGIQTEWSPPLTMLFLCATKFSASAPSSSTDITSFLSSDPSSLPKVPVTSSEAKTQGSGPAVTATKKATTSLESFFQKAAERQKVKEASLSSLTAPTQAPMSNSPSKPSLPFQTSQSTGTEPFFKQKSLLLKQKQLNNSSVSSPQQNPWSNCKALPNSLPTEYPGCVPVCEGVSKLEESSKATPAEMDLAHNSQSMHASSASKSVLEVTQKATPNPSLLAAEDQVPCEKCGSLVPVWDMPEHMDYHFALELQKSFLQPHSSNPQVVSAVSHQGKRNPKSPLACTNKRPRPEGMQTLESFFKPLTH
# Chain of Cytochrome P450 2D6 (Homo sapiens) (P10635 whole entry, looked up): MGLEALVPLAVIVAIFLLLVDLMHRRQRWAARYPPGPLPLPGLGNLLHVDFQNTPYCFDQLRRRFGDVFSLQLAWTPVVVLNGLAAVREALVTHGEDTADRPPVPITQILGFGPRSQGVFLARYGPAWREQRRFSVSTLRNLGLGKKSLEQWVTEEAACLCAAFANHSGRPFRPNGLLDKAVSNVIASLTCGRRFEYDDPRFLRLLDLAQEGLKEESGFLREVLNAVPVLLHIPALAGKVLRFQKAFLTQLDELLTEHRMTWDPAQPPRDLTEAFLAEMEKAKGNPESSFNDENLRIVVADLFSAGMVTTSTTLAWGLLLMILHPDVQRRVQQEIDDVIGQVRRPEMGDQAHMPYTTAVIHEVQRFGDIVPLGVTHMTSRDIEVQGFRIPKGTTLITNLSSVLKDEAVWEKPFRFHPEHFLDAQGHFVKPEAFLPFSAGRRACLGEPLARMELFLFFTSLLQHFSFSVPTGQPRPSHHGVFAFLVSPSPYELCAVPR
# Chain of Guanine nucleotide-binding protein G(i) subunit alpha-1 (Homo sapiens) (P63096 whole entry, looked up): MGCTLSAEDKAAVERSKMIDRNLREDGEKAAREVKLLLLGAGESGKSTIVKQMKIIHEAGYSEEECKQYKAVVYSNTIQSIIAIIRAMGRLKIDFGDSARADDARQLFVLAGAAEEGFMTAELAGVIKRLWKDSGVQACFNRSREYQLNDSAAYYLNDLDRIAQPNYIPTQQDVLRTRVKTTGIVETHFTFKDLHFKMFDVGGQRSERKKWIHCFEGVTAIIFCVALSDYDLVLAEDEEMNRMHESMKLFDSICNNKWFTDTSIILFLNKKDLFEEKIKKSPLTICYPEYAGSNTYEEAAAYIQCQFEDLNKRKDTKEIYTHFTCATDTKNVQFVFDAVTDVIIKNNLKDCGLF
# Chain of Flap endonuclease 1 (Homo sapiens) (P39748 whole entry, looked up): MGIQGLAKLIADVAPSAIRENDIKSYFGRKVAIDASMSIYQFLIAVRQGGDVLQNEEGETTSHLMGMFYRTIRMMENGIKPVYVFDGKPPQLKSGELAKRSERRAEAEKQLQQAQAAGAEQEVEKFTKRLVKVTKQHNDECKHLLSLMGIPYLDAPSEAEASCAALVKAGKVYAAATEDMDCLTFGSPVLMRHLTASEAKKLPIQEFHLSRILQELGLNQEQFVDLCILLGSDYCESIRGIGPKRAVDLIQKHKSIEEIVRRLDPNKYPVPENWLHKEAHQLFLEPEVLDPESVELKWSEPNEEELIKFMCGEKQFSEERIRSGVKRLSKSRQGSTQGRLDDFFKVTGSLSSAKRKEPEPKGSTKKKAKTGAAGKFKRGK
smiles,measurement,setting,value
Cc1ccc2c(c1)=C/C(=C\c1c(O)[nH]c(=O)[nH]c1=O)C(=O)N=2,outcome,[1],inactive
same,outcome,[2],inactive
same,outcome,[3],inactive
O=C(O)COc1ccccc1/C=C1\C(=O)NC(=O)N(CCC2=CCCCC2)C1=O,outcome,[1],inactive
same,outcome,[2],inactive
same,outcome,[3],inactive
COc1cccc(N2C(=O)NC(=O)/C(=C\c3ccc([N+](=O)[O-])s3)C2=O)c1,Potency,[4],8.49 µM (active)
same,Potency,[5],37.9 µM (active)
O=C1NC(=O)N(c2ccc(F)cc2)C(=O)/C1=C/c1ccc2c(c1)CCCN2Cc1ccccc1,Potency,[5],84.9 µM (active)
CCC[CH2][Sn]([CH2]CCC)([CH2]CCC)[O]C(=O)c1ccccc1,Potency,[6],6.31 µM (active)
[Cl][Sn]([c]1ccccc1)([c]1ccccc1)[c]1ccccc1,Potency,[6],7.94 µM (active)
same,outcome,[7],inactive
COC(=O)C1(O)CC2OC1(C)n1c3ccccc3c3c4c(c5c6ccccc6n2c5c31)C(=O)NC4 (centres undefined),"parasite growth, % of DMSO control",[8],4.95%
same,"parasite growth remaining, % of DMSO control (lower = more inhibition)",[9],7.86%
same,"parasite growth, % of control (lower = inhibition)",[10],21.3%
same,"growth, % of control",[11],4.75%
CC(C)(N)CNC(=O)CC1CCC2(CC1)OOC1(O2)C2CC3CC(C2)CC1C3 (centres undefined),"parasite growth, % of DMSO control",[8],4.69% [at 28.5 µM]
same,"parasite growth remaining, % of DMSO control (lower = more inhibition)",[9],6.94% [at 28.5 µM]
same,"parasite growth, % of control (lower = inhibition)",[10],27.3% [at 28.5 µM]
same,"growth, % of control",[11],5.72% [at 28.5 µM]
C[C@@]12C=CC(=O)C=C1CC[C@@H]1C2=CC[C@]2(C)[C@@H]1CC[C@H]2C(=O)CN1CCN(c2cc(N3CCCC3)nc(N3CCCC3)n2)CC1,Potency,[12],inactive
COC(=O)C1C(c2ccccc2)C2C(=O)c3c(OC)cc(OC)cc3O[C@@]12c1ccc(OC)cc1 (some centres undefined),"activity change, negative = inhibition",[13],-16.4% [at 11.4 µM] (inactive)
CCC1CN2CCC1CC2C(Oc1cc2ccccc2c2ccccc12)c1ccnc2ccc(O)cc12 (centres undefined),"activity change, negative = inhibition",[13],-1.58% [at 11.4 µM] (inactive)
O=C(O)c1cc2c(cc1S(=O)(=O)O)[C@H]1[C@@H]([C@H]3[C@H]2[C@@]2(Cl)C(Cl)=C(Cl)[C@]3(Cl)C2(Cl)Cl)[C@]2(Cl)C(Cl)=C(Cl)[C@@]1(Cl)C2(Cl)Cl,"activity change, positive = activation",[14],-41.4% [at 11.4 µM] (inactive)
